# Source: PubChem BioAssay (National Center for Advancing Translational Sciences (NCATS))
# Only some compounds are listed: those with a hit (about 7.5% of all), similar ones and a draw of the others.
# FLuc counter: qHTS profiling assay for firefly luciferase inhibitor/activator using purifed enzyme and Km concentrations of substrates (counterscreen for miR-21 project). Luciferin 4-monooxygenase (Photinus pyralis), P08659. purified FLuc, Km substrates, luminescence inhibition. Potency, µM (titrated, usually from 57.5 µM), actives largely listed as inhibitors. 360,000 compounds, 6.9% hits. AID 588342, 2011; note: nearly all actives have a fitted effect of over 55% in size
# Target sequence (P08659 whole entry, looked up): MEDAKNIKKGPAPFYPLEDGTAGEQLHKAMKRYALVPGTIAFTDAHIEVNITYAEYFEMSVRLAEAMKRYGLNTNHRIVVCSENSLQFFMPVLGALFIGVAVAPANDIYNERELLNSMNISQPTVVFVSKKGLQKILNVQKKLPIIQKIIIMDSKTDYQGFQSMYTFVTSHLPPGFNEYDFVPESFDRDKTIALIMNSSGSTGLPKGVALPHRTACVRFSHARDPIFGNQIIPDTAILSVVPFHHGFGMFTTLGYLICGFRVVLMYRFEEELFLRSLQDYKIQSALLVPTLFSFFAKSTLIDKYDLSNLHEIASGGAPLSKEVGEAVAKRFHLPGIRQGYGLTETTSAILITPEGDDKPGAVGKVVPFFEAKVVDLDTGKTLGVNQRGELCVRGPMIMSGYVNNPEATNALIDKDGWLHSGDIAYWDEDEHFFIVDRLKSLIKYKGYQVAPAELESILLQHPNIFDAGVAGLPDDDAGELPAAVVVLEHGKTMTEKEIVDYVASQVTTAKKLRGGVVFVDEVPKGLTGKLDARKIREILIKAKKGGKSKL
#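 Purified P. pyralis luciferase (10nM final) with 10uM D-luciferin and 10uM ATP (Km levels) in 50mM Tris acetate pH 7.5, 10mM Mg acetate, 0.01% Tween-20, 0.05% BSA; qHTS 6-point titration, ~60 µM downward; luminescence read.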
# SMN2 splice up: qHTS Assay for Enhancers of SMN2 Splice Variant Expression; HEK293 SMN2-luciferase splicing reporter, luminescence, 30-36 h; Potency, µM (series often up to 46.1 µM), hits mostly activators; 210,000 compounds, 2.8% hits; note: nearly all actives have a fitted effect of over 55% in size
#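 HEK293 cells carry an SMN2 minigene-luciferase reporter in which exon 7 inclusion puts luciferase in frame. Cells were seeded at 2000 cells/well, attached for 10-12 hours, then exposed to compounds for 30-36 hours at 37C before ONE-Glo luminescence.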
# NPC1 prom act: qHTS Assay for NPC1 Promoter Activators. AID 485313, 2010. Huh7 NPC1 promoter luciferase reporter, 24 h. Potency, µM (series often up to 9.22 µM), actives largely listed as activators. 320,000 compounds, 2.4% hits; note: nearly all actives have a fitted effect of over 60% in size
#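 NPC1 promoter–luciferase Huh7 cells; 24 h compound; luminescence.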
# ELG1 genotox: qHTS screen for small molecules that induce genotoxicity in human embryonic kidney (HEK293T) cells expressing luciferase-tagged ELG1; HEK293T ELG1-luciferase reporter, luminescence, 16 h; Potency, µM (top dose mostly 46 µM), usual class: activators; 330,000 compounds, 1.3% hits; AID 504466, 2011; note: nearly all actives have a fitted effect of over 60% in size
#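 Step 1: seed 2,000 HEK293T ELG1-luciferase cells per well. Step 2: add compound or DMSO, incubate 16 hr at 37 °C. Step 3: ONE-Glo, 30 min at room temperature, read luminescence.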
# KinaseGlo FLuc: Counterscreen for Luciferase (Kinase-Glo TM) Inhibition | Potency, µM (titrated, usually from 38.3 µM), most hits filed as inhibitors | Luciferin 4-monooxygenase (Photuris pensylvanica), Q27757 | AID 1379, 2008 | Kinase-Glo luciferase, ATP luminescence, 8 min | 200,000 compounds, 0.28% hits; note: nearly all actives have a fitted effect of over 60% in size
#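 Light output from Kinase-Glo luciferase with luciferin and 10 uM ATP in 50 mM imidazole pH 7.2, KCl, MgCl2, Tween 20, BSA; compound pin-delivered, 8-min ambient incubation, then luminescence read.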
# Rab9 prom act: qHTS Assay for Rab9 Promoter Activators | Huh7 Rab9 promoter-luciferase reporter, luminescence, 24 h | Potency, µM (doses to about 9.22 µM), actives largely listed as activators | 320,000 compounds, 2.8% hits | AID 485297, 2010; note: nearly all actives have a fitted effect of over 60% in size
#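 Huh7 cells stably carrying Rab9 promoter–luciferase reporter, plated 1500 cells/well, compound added after 2 h and incubated 24 h at 37 °C; luciferase luminescence then read after 10 min with detection reagent.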
# A number is an active result; - = inactive; ? = inconclusive; . = not tested or not shown; [ ] = another dose, or the depositor's remark. Calls come from the whole dose curve; as a rule, active = well fitted curve in the direction sought with a large enough effect; inconclusive = small, poorly fitted or top-dose-only effect, or another doubt; inactive = no such curve, though single readings can be large; an effect the other way counts as inactive or inconclusive.
SMILES,FLuc counter,SMN2 splice up,NPC1 prom act,ELG1 genotox,KinaseGlo FLuc,Rab9 prom act
Cc1ccc(C(=O)c2cn(CC(=O)NCc3ccccc3Cl)c3nc(C)ccc3c2=O)cc1,-,.,.,.,.,.
O=C(c1c2c(nc3ccccc13)C(=O)N(C1CCCCC1)C2)N1CCN(c2ccc(F)cc2)CC1,-,.,.,.,.,.
O=C(c1cc(-c2ccc(O)cc2)on1)N1CCN(c2ccc(F)cc2)CC1,?,.,-,-,.,-
Cc1nn(-c2ccc(N3CCCCC3)nn2)c(C)c1CCC(=O)Nc1ccc(F)cc1,13µM,.,?,-,.,?
CCCCn1nc(C(=O)NCC(c2cccs2)N2CCOCC2)c2ccccc2c1=O (stereo not given),-,.,-,-,.,-
CCN(CC)CCCNC(=O)c1ccc2c3n(nc2c1)-c1ccc(Cl)cc1CO3,?,.,?,?,.,0.89µM
O=C(NC1CCCCC1)c1cc(-c2cccc(Cl)c2)on1,-,.,?,?,.,?
COCC(=O)N1CCC2(CC1)CN(c1ccccn1)C2,.,-,.,.,-,.
CCSc1nc2c(cnn2-c2ccccc2)c(=O)n1N,13µM,.,2.2µM,?,.,1.3µM
Cc1cccc(NC(=O)Cc2noc3ccccc23)c1,17µM,13µM,?,?,-,?
Cc1cccc(N=Nc2cnc(N)s2)c1,6µM,.,3.2µM,?,.,3.2µM
O=c1[nH]c(SCCOc2ccccc2F)nc2ccccc12,27µM,.,-,-,-,-
Cc1cc(/C=c2/sc3nc4ccccc4n3c2=O)c(C)n1-c1ccccn1,0.13µM,-,-,-,?,-
CNc1nc(-c2ccc3c(c2)CCN3C(=O)c2ccccc2F)c(C)s1,15µM,.,-,-,-,-
Cc1cc(N2CCN(C)CC2)nc2ccc(NC(=O)c3ccc(Br)o3)cc12,15.1µM,-,?,-,-,-
FC(F)Oc1ccc(NC(=S)NC23CC4CC(CC(C4)C2)C3)cc1,19µM,.,-,-,.,-
COc1ccc(-c2cc(C(=O)Oc3ccc([N+](=O)[O-])cc3)c3ccccc3n2)cc1,5.36µM,?,-,-,-,-
CCOc1ccc(C2c3c(oc4ccc(C)cc4c3=O)C(=O)N2CCCN(C)C)cc1 (stereo not given),-,.,.,.,.,.
Cc1c(CCC(=O)O)c(=O)oc2cc3oc4c(c3cc12)CCCC4,6µM,.,-,-,.,-
CCc1ccccc1NC(=O)CSc1nc2ncccc2o1,-,.,.,.,.,.
O=C(O)COc1cccc(-c2ocnc2-c2nc(-c3ccccc3)c(-c3ccccc3)o2)c1,.,.,.,.,-,.
NS(=O)(=O)c1ccc(NC(=S)N2CCN(C(=O)C3CCCO3)CC2)cc1 (stereo not given),4.78µM,.,-,-,.,-
O=C(NC1CCCCC1)c1cc(-c2ccco2)on1,6µM,.,2.5µM,?,.,1.6µM
Cc1ccccc1-c1nnc(SCC(=O)N2CCCC2)o1,17µM,.,?,?,.,?
COC(=O)[C@@]1(Cc2ccccc2)[C@H]2c3cc(C(=O)N4CCCC4)n(CCN4CNCC4=O)c3C[C@H]2CN1C(=O)c1ccccc1,.,-,.,.,-,.
SMILES,FLuc counter,SMN2 splice up,NPC1 prom act,ELG1 genotox,KinaseGlo FLuc,Rab9 prom act
CCOc1ccc(NC(=O)c2cccc3c2C(=O)N(CCOC)C3)cc1,6.7µM,-,-,-,-,-
COc1cc(CC(=O)N2CCN(C(=O)C3CCCO3)CC2)cc(OC)c1OC (stereo not given),.,.,.,-,.,.
O=C(c1cnn(-c2ccccc2)c1)c1cc(F)ccc1O,13.5µM,.,?,?,.,?
CC(C)Cc1csc(NC(=O)c2ccc(Br)cc2)c1C(=O)O,27µM,.,-,-,.,-
COCc1cc(C)nc(OCC(=O)N/N=C/c2ccc(-c3cc([N+](=O)[O-])ccc3Cl)o2)c1C#N,-,-,-,-,-,-
O=C(Nc1cccc(Br)c1)c1ccc(CSc2ccccc2)cc1,12µM,-,-,-,-,-
NC(=O)COC(=O)c1ccc2noc(-c3ccccc3)c2c1,-,.,3.98µM,-,.,-
CCOC(=O)c1ccc(OC(=O)c2cn(-c3cccc(OC)c3)c(=O)c3ccccc23)cc1,-,.,.,.,.,.
